D1 PAM: Potentiators of Human D1 Dopamine Receptor: qHTS; AID 504651, 2011; 0.036% of 360,000 active; D(1A) dopamine receptor (Homo sapiens), P21728; HEK293 TREx D1 cells, calcium flux, dopamine EC20 potentiation; potentiation, % at 10 µM; in the data active = potentiation above about 30%
Target sequence (P21728 whole entry, looked up): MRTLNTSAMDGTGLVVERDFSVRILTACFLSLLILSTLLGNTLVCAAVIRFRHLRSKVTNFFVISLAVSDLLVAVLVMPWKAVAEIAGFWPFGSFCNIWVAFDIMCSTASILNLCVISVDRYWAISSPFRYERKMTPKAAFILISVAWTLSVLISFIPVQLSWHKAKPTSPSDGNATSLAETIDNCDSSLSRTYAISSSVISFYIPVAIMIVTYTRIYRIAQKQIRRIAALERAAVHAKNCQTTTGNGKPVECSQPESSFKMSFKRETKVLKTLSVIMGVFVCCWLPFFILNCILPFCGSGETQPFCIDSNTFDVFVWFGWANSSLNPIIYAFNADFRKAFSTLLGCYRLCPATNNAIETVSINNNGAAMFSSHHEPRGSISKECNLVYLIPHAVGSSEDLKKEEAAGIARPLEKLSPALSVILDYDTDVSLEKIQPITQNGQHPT
TRHR ag: qHTS for Small Molecule Agonists and Allosteric Enhancers of Human TRH Receptor: Primary Screen for Agonists. 0.18% of 360,000 active. Thyrotropin-releasing hormone receptor (Homo sapiens), P34981. AID 493084, 2011. activation, % at 2 µM. TRHR cells, calcium flux fluo-8, FDSS agonist mode
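TRHR-expressing cells loaded with fluo-8 calcium dye; 23 nL library compound pin-transferred, kinetic FDSS fluorescence (Ex 480/Em 530) recorded about 180 s for agonist-induced calcium release, before a 10 nM TRH EC20 addition for potentiator mode.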
TRHR PAM: qHTS for Small Molecule Agonists and Allosteric Enhancers of Human TRH Receptor: Primary Screen for Enhancers; Thyrotropin-releasing hormone receptor (Homo sapiens), P34981; TRHR cells, fluo-8 calcium fluorescence, EC20 TRH enhancement; enhancement, % at 2 µM; 0.66% of 360,000 active; in the data active = enhancement above about 30%
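Enhancer read-out: after compound pinning and an initial kinetic agonist-mode read, an EC20 of TRH (10 nM final) was injected and fluo-8 calcium signal (Ex 480/Em 530) followed at 1 s/cycle for 100 cycles in TRHR-expressing cells.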
D1 antag: Antagonist of Human D 1 Dopamine Receptor: qHTS; D(1A) dopamine receptor (Homo sapiens), P21728; HEK293 TREx D1 cells, calcium flux, dopamine EC80; hits give low values; activity change, negative = inhibition, % at 10 µM; 3.2% of 360,000 active; AID 504652, 2011; in the data active = activity change below about -30%
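Tetracycline-induced HEK293 T-REx cells with force-coupled D1 receptor were loaded with a no-wash calcium dye. Compound was added after a 10 s baseline and read kinetically for 180 s; EC80 dopamine was then added and calcium flux followed another 180 s.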
D1 ag: Allosteric Agonists of the Human D1 Dopamine Receptor: qHTS; HEK293 T-REx D1 cells, calcium flux, agonist mode; 1% of 360,000 active; activation, % at 2 µM
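Agonism was scored from calcium flux recorded over 180 s (1 read/s) after pintool compound addition, following a 10-cycle baseline. Cells were inducible force-coupled HEK293 TREx D1, plated overnight at 30 C and loaded with no-wash calcium dye.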
Large screens that a line does not name were inactive. In the library only some 4.6% were active in any assay of this set; here they are far more common. Rule as the data show it, unless noted: active = activation above about 30%; inactive = the rest.

C=CCn1c(SCc2ccc(OC)cc2)nnc1-c1cccnc1	none
Cc1cc2c(s1)c1cnn(Cc3ccc(C(F)(F)F)cc3)c(=O)c1n2C	none
C/C(N)=C(/C#N)C(=O)CSc1nnnn1-c1ccc(C)cc1	D1 antag -43.6
CCOC(=O)c1c(-c2ccc(C)cc2)csc1NC(=O)/C(C#N)=C/c1ccc(O)c(OC)c1	D1 ag 110.8
O=[N+]([O-])c1ccccc1S(=O)(=O)N1CCN(S(=O)(=O)c2ccc3c(c2)OCCO3)CC1	D1 antag -31
CN(C)c1ccc(/C=N/NC(=O)c2ccc3c(c2)OCO3)cc1	D1 antag -30
Cc1cc(C)c(NC(=O)Cn2c(=O)n(Cc3ccco3)c(=O)c3ccc(C(=O)NC4CCCC4)cc32)c(C)c1	TRHR PAM 54.8
CCCCNS(=O)(=O)c1ccc(S(=O)(=O)N2CCC3(CC2)OCCO3)cc1	D1 antag -45.8
CCc1ccc(O)c(CNCCNCc2cc(CC)ccc2O)c1	D1 ag 31
O=C(Nc1ccc(F)cc1)c1ccccc1Oc1ccc(C(F)(F)F)cc1[N+](=O)[O-]	none
CCn1c(N2CCN(C(=S)NC)CC2)nc2ccccc21	D1 antag -32.4
O=C(/C=C/c1cn(CC(O)CN2CCCCCC2)c2ccccc12)c1ccccc1 (stereo unspecified)	D1 ag 54
CCOC(=O)C1CCN(C(=O)Cn2c(=O)oc3cc(S(=O)(=O)N4CCC(C)CC4)ccc32)CC1	D1 antag -39
CCCCCCCCCn1c2c(c(=N)c3c1CCC3)CCCC2	D1 ag 85
Cc1ccc(Cl)cc1Nc1nn2c(=O)c3ccc(C(=O)NC(C)c4ccccc4)cc3nc2s1 (stereo unspecified)	D1 antag -54
O=[N+]([O-])c1cc(C(F)(F)F)ccc1Oc1cccnc1[N+](=O)[O-]	D1 antag -81
O=C1c2cccc3c(O)ccc(c23)C(=O)N1Cc1ccco1	TRHR ag 234.9, TRHR PAM 33.2, D1 ag 271.5
COc1cccc(NC(=O)c2sc3nc(C)c(C(=O)Nc4ccc(C)cc4C)c(-c4ccccc4Cl)c3c2N)c1	D1 antag -31
CCOc1ccc(OCC)c(NC(=O)C2CCN(S(=O)(=O)c3ccc(Br)s3)CC2)c1	none
COc1ccc(OCC(=O)Nc2c3c(nn2-c2ccccc2)CS(=O)(=O)C3)cc1	none
Cc1ccc(C(=O)N[C@@H](C)CN2C3=NC[C@H](C)N3C[C@H]2Cc2ccc(O)cc2)cc1Br	D1 antag -65
COc1ccc(C(CC(=O)Nc2cccc(C)c2C)N2Cc3ccccc3C2=O)cc1 (stereo unspecified)	none
Nc1c(C(=O)c2ccc3c(c2)OCO3)sc(Nc2ccccc2F)c1S(=O)(=O)c1ccccc1	none
NC1=NC[C@H](Cc2ccccc2)N1CCCCC1CCCCC1	none
NC(=O)c1ccccc1NS(=O)(=O)c1ccc2c(c1)OCCO2	D1 antag -36
Cc1cc(NC(=O)CCNS(=O)(=O)c2ccc3c(c2)CCCC(=O)N3)ccc1Br	none
CCN1C(=O)c2ccccc2Sc2ccc(NC(=O)c3ccc(C)c(F)c3)cc21	D1 antag -72.2
COc1cccc2c1cc1c(=O)n(CC(=O)NCCCc3ccccc3)nc(C)n12	D1 antag -39
Cc1ccccc1CN1c2ccccc2-c2nc(SCC(=O)c3ccccc3)ncc2S1(=O)=O	D1 antag -37.9
Cc1ccc(C)c(OCCC(=O)OCC(=O)NC(=O)NC2CCCC2)c1	D1 antag -36
Cc1ccccc1NC(=O)c1cccc(N2C(=O)C3CCCCC3C2=O)c1 (stereo unspecified)	D1 antag -30
O=S(=O)(N1CCCCCC1)N1CCNCC1	none
O=C(Cc1ccccc1)Nc1cccc(-c2cn3cccnc3n2)c1	none
CCOC(=O)CC(NC(=O)Cn1nnc(-c2ccc(C(F)(F)F)cc2)n1)c1ccc(C)cc1 (stereo unspecified)	none
Cc1ccc(-n2nc(C(=O)Nc3ccc(F)cc3Cl)c(=O)n(C)c2=O)cc1	none
O=C(/C=C/c1ccc(Cl)cc1Cl)NC(=S)Nc1ccc(CN2CCOCC2)cc1	none
Cn1c2cc(Br)sc2c2cnn(Cc3ccc(F)cc3)c(=O)c21	none
Cc1ccc(NC(=O)c2cc([N+](=O)[O-])ccc2NCc2cccnc2)cc1	D1 antag -36
CC(=O)Nc1cccc(-c2nc3ccccc3[nH]2)c1	none
O=c1[nH]cnc2sc3c(c12)CCC3	TRHR PAM 33
Cc1ccc(NC(=O)c2ccc(CSc3nnc(C)s3)cc2)cc1	D1 PAM 35, D1 ag 125

Source: PubChem BioAssay
